Measurements published in PubChem BioAssay (EPA / NIEHS).
The source made the active and inactive calls. How the source made its calls: active means hit-call score of the fitted dose curve at least 0.9, where 1 is the maximum; inactive means score below 0.9.

Key:
[1] = biological target: Bile acid receptor (Homo sapiens) (UniProt Q96RI1); assay: ATG_IR1_CIS: Attagene CIS-FACTORIAL HepG2 Assay for human Nuclear Receptor Subfamily 1 Group H Member 4 (NR1H4), IR1 submotif (AID 2282946); conditions: IR1 reporter transcription, actives raise or lower the signal
How it was run: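 Cells (human HepG2) carry transiently transfected cis-promoter reporter transcription units. Compounds are incubated 24 h, total RNA is reverse-transcribed and amplified, and labelled fragments are resolved by capillary electrophoresis. Curves use DMSO as baseline.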

[2] = ATG_GRE_CIS: Attagene CIS-FACTORIAL HepG2 Assay for human Glucocorticoid Response Elements (GRE) (AID 2282947); conditions: HepG2 GRE cis-reporter, Attagene multiplex mRNA; actives raise or lower the signal
How it was run: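 Transient MRTU transfection of human HepG2 liver cells; cis-regulated reporters report endogenous factors. 24 h dosing → RNA isolation → RT-PCR → 6-FAM primer extension → HpaI cut → CE fragment analysis. Bidirectional fit, DMSO negative control.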

[3] = ATG_M_32_CIS: Attagene CIS-FACTORIAL HepG2 Assay for M32 Transcription Factor (Internal Marker) (AID 2282949); conditions: HepG2 Attagene cis-factorial M32 reporter, mRNA; actives raise or lower the signal;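 further: background control marker of the multiplexed CIS panel rather than a real target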
How it was run: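 Fluorescent capillary electrophoresis peaks of HpaI-digested, FAM-labelled RT-PCR reporter products give the signal. Source: transiently transfected human liver HepG2 cells, 24 h after chemical dosing; bidirectional fitting against DMSO.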

[4] = ATG_M_06_CIS: Attagene CIS-FACTORIAL HepG2 Assay for M06 Transcription Factor (Internal Marker) (AID 2282950); conditions: HepG2 Attagene CIS-FACTORIAL M06 internal marker reporter; actives raise or lower the signal
How it was run: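 Cells (HepG2, transiently carrying cis-driven reporter units) receive chemical for 24 h before RNA isolation. Reporter cDNA is PCR-amplified, FAM-labelled by primer extension, HpaI-digested and sized on a capillary analyser.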

[5] = biological target: Hypoxia-inducible factor 1-alpha (Homo sapiens) (UniProt Q16665); assay: ATG_HIF1a_CIS: Attagene CIS-FACTORIAL HepG2 Assay for human Hypoxia Inducible Factor 1 (HIF1A) (AID 2282951); conditions: HepG2 Attagene cis-factorial HIF1a reporter transcription; actives raise or lower the signal
How it was run: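 Cis-element reporter constructs were transiently transfected into HepG2 cells, which were treated for 24 h; reporter RNA was reverse-transcribed, amplified, labelled and resolved by capillary electrophoresis.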

[6] = biological target: Hepatocyte nuclear factor 6 (Homo sapiens) (UniProt Q9UBC0); assay: ATG_HNF6_CIS: Attagene CIS-FACTORIAL HepG2 Assay for human Hepatocyte Nuclear Factor 6 (HNF6) (AID 2282952); conditions: HepG2 Attagene cis-factorial HNF6 reporter transcription; actives raise or lower the signal
How it was run: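 Cells are HepG2 carrying transiently transfected cis-promoter reporter units. Treatment lasts 24 h, after which reporter transcripts are reverse-transcribed, amplified, FAM-labelled and sized by capillary electrophoresis. DMSO serves as baseline.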

[7] = biological target: Heat shock factor protein 1 (Homo sapiens) (UniProt Q00613); assay: ATG_HSE_CIS: Attagene CIS-FACTORIAL HepG2 Assay for human Heat Shock Transcription Factor 1 (HSE) (AID 2282953); conditions: HepG2 HSE cis-reporter, Attagene RNA transcription; actives raise or lower the signal
How it was run: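 Liver-derived HepG2 cells carry transiently introduced multiple reporter units governed by cis promoters. Reporter RNA measured 24 h post-dose through reverse transcription, PCR amplification, fluorescent labelling and capillary electrophoresis, normalised to DMSO.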

[8] = ATG_MRE_CIS: Attagene CIS-FACTORIAL HepG2 Assay for human Metal Responsive Element (MRE) (AID 2282954); conditions: HepG2 MRE cis-reporter transcription, Attagene multiplex; actives raise or lower the signal
How it was run: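 Transient MRTU transfection of HepG2 (FuGene 6); 24 h dosing; total RNA → oligo(dT) RT, PCR, 6-FAM primer extension, HpaI cut, CE. Bidirectional fit vs DMSO.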

[9] = ATG_PBREM_CIS: Attagene CIS-FACTORIAL HepG2 Assay for human Phenobarbital-responsive Enhancer Module (PBREM) (AID 2282955); conditions: HepG2 PBREM cis-reporter, Attagene multiplexed transcription; actives raise or lower the signal
How it was run: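 Multiplexed cis-reporter readout in human hepatoma HepG2 cells; PBREM-regulated transcript quantified after 24 h exposure by fluorescent RT-PCR fragment analysis. Signal changes up or down fitted relative to DMSO.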

[10] = biological target: Paired box protein Pax-6 (Homo sapiens) (UniProt P26367); assay: ATG_Pax6_CIS: Attagene CIS-FACTORIAL HepG2 Assay for human Paired Box 6 (PAX6) (AID 2282956); conditions: HepG2 CIS-FACTORIAL PAX6 reporter transcription, RNA readout; actives raise or lower the signal
How it was run: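 HepG2 cells transiently transfected with multiplexed cis-promoter reporter units (endogenous TF activity) were dosed for 24 h. Reporter mRNA was quantified by RT-PCR, 6-FAM labeling, HpaI digestion and capillary electrophoresis; bidirectional fitting versus DMSO baseline.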

[11] = ATG_PXRE_CIS: Attagene CIS-FACTORIAL HepG2 Assay for human Pregnane X Receptor Element (PXRE) (AID 2282957); conditions: HepG2 Attagene CIS-FACTORIAL PXRE reporter, mRNA; actives raise or lower the signal
How it was run: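 Multiplexed cis-reporter assay in transiently transfected human HepG2 cells; 24 h chemical exposure. Reporter transcripts quantified by RT-PCR with fluorescent labeling and capillary electrophoresis.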

[12] = ATG_PPRE_CIS: Attagene CIS-FACTORIAL HepG2 Assay for human Peroxisome Proliferator-activated Response Element (PPRE) (AID 2282958); conditions: HepG2 PPRE cis-element reporter, Attagene transcription factor profiling; actives raise or lower the signal
How it was run: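 DMSO served as negative control and baseline for bidirectional curve fitting. Signal came from PPRE-regulated reporter mRNA in HepG2 cells, measured 24 h post-dosing by RT-PCR, 6-FAM primer extension and capillary electrophoresis.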

[13] = ATG_RORE_CIS: Attagene CIS-FACTORIAL HepG2 Assay for human RAR-related Orphan Receptor Element (RORE) (AID 2282959); conditions: HepG2 Attagene cis-factorial RORE reporter, mRNA; actives raise or lower the signal
How it was run: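 Transfect HepG2 with MRTUs; treat 24 h; extract RNA; RT with oligo(dT); PCR with reporter-specific primers; 6-FAM primer extension; HpaI digest 2 h at 37 C; capillary electrophoresis. Fit vs DMSO, bidirectional.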

[14] = ATG_Sox_CIS: Attagene CIS-FACTORIAL HepG2 Assay for human SRY-box transcription factor (SOX) (AID 2282960); conditions: HepG2 Attagene cis-factorial SOX reporter, mRNA; actives raise or lower the signal
How it was run: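 Fluorescence-labelled cDNA fragments from reporter transcripts, sized by CE, give the signal. Cells: HepG2, transiently transfected with cis-regulated reporter units. Exposure 24 h; DMSO negative control; bidirectional curve fitting.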

[15] = biological target: Transcription factor Sp1 (Homo sapiens) (UniProt P08047); assay: ATG_Sp1_CIS: Attagene CIS-FACTORIAL HepG2 Assay for human Specificity Protein 1 (Sp1) (AID 2282961); conditions: HepG2 Sp1 cis-reporter transcription, actives raise or lower the signal
How it was run: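 Chemicals are dosed onto HepG2 cells transfected with multiple cis-promoter reporter constructs, and after 24 h reporter RNA is reverse-transcribed, PCR-amplified and resolved by capillary electrophoresis for fluorescence quantitation; activity is scored up or down against DMSO.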

[16] = ATG_SREBP_CIS: Attagene CIS-FACTORIAL HepG2 Assay for human Sterol Regulatory Element Binding (SREBP) (AID 2282962); conditions: HepG2 Attagene cis-factorial SREBP reporter, mRNA; actives raise or lower the signal
How it was run: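 HepG2 cells transiently transfected with multiplexed cis-element reporter units report endogenous transcription factor activity. After 24 h of chemical exposure, reporter mRNA was quantified by RT-PCR, 6-FAM labelling, HpaI digestion and capillary electrophoresis; bidirectional fits used DMSO as baseline.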

[17] = biological target: Signal transducer and activator of transcription 3 (Homo sapiens) (UniProt P40763); assay: ATG_STAT3_CIS: Attagene CIS-FACTORIAL HepG2 Assay for human Signal Transducer and Activator of Transcription 3 (STAT3) (AID 2282963); conditions: HepG2, Attagene cis-factorial STAT3 reporter transcription; actives raise or lower the signal
How it was run: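 Endogenous STAT3-responsive cis-element activity was read in transiently transfected HepG2 cells after 24 h treatment. Reporter transcripts were quantified via RT-PCR and capillary electrophoresis, with DMSO as negative control and bidirectional curve fitting.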

[18] = ATG_ISRE_CIS: Attagene CIS-FACTORIAL HepG2 Assay for human Interferon Regulatory Factor 1 (IRF1) binding to an Interferon-Stimulated Response Element (ISRE) (AID 2282948); conditions: HepG2 ISRE cis-reporter (Attagene), mRNA transcription readout; actives raise or lower the signal
How it was run: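 HepG2 cells transiently transfected with multiplexed cis-promoter reporter units; after 24 h compound exposure, reporter mRNA quantified by RT-PCR, FAM labelling, HpaI digestion and capillary electrophoresis. Bidirectional fit versus DMSO baseline.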

[19] = ATG_TA_CIS: Attagene CIS-FACTORIAL HepG2 Assay for human TA Basal Promoter (AID 2282964); conditions: HepG2 Attagene CIS-factorial TA basal promoter reporter; actives raise or lower the signal
How it was run: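 Background internal-marker endpoint from a 52-component HepG2 cis-reporter panel. Cells treated 24 h; reporter transcripts quantified via RT-PCR and CE fluorescence against DMSO baseline.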

Measured: AC50

Bile acid receptor (Homo sapiens), sequence (Q96RI1 whole entry, looked up, the tested form may be a part): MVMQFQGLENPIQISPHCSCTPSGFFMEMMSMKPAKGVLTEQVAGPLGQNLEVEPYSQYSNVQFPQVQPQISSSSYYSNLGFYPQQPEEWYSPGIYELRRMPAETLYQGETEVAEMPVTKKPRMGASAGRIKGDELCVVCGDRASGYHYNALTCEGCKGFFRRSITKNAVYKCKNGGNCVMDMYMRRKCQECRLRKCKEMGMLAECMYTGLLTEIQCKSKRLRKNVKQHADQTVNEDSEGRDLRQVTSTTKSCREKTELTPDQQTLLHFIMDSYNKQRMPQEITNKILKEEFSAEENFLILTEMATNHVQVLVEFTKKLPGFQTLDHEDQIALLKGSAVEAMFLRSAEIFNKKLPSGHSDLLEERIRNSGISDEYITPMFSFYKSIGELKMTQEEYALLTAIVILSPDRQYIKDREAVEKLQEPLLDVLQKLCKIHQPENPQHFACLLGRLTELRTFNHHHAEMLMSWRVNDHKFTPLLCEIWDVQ
Hepatocyte nuclear factor 6 (Homo sapiens), sequence (Q9UBC0 whole entry, looked up): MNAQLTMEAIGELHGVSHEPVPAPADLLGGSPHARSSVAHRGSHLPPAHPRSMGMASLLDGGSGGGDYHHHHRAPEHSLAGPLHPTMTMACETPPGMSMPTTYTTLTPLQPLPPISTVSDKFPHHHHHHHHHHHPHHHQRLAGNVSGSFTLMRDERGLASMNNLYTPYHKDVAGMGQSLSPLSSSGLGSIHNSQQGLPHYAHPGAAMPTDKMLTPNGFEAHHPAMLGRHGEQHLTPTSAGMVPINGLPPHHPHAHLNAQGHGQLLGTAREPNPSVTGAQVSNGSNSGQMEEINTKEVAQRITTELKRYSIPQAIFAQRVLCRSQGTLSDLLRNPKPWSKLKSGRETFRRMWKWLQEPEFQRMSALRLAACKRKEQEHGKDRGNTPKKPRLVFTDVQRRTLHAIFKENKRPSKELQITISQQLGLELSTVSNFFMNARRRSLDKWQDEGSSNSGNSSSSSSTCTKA
Transcription factor Sp1 (Homo sapiens), sequence (P08047 whole entry, looked up): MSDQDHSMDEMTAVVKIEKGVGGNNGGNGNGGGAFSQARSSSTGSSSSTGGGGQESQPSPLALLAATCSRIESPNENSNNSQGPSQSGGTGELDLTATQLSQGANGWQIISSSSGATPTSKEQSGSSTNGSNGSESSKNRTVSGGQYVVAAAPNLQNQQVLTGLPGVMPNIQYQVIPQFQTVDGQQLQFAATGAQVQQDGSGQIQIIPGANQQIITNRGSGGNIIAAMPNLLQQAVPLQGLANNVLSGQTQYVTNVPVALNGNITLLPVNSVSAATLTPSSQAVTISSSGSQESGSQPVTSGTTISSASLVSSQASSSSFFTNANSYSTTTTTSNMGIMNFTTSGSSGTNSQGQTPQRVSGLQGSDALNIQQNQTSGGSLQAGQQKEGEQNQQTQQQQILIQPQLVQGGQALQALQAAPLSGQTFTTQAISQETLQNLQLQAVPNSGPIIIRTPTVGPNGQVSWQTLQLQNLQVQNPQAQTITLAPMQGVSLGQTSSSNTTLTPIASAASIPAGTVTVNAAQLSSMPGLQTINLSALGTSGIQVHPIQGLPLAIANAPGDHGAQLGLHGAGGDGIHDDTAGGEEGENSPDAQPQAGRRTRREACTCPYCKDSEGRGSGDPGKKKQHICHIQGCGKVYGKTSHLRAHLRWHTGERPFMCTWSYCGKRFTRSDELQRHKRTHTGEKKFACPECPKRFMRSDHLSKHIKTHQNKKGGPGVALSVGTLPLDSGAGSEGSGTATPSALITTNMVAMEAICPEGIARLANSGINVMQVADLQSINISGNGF
Heat shock factor protein 1 (Homo sapiens), sequence (Q00613 whole entry, looked up): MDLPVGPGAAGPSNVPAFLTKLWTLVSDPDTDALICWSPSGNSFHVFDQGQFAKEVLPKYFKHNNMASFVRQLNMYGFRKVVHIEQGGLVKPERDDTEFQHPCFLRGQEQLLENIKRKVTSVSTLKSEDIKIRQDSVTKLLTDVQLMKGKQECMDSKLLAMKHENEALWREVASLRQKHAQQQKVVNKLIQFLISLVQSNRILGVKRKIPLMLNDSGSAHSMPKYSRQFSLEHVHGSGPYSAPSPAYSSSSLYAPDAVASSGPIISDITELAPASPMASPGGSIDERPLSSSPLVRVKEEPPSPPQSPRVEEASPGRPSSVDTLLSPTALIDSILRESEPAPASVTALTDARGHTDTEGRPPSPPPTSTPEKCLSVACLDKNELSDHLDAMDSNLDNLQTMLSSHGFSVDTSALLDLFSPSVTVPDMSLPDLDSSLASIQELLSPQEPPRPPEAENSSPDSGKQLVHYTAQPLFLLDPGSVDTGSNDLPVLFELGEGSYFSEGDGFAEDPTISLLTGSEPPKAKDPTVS
Hypoxia-inducible factor 1-alpha (Homo sapiens), sequence (Q16665 whole entry, looked up): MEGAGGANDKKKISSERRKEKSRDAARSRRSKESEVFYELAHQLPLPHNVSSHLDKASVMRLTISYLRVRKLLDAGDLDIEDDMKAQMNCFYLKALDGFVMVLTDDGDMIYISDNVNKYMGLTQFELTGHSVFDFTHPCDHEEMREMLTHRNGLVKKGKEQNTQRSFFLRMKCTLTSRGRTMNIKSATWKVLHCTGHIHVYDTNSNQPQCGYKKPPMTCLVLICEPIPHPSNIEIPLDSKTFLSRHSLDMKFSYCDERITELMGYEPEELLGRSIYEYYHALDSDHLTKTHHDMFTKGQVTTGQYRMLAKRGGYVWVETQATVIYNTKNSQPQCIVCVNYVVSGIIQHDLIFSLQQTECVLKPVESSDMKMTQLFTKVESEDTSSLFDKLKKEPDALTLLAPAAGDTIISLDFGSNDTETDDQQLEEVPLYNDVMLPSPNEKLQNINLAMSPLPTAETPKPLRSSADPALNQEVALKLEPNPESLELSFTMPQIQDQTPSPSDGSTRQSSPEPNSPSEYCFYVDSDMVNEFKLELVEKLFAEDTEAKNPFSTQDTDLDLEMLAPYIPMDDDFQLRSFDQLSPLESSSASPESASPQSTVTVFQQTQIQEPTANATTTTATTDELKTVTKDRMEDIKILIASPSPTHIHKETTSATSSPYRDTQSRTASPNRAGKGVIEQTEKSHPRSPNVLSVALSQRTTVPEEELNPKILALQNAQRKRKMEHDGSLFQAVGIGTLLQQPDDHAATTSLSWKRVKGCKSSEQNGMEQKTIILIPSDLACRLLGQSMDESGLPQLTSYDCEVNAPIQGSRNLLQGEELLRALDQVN
Signal transducer and activator of transcription 3 (Homo sapiens), sequence (P40763 whole entry, looked up): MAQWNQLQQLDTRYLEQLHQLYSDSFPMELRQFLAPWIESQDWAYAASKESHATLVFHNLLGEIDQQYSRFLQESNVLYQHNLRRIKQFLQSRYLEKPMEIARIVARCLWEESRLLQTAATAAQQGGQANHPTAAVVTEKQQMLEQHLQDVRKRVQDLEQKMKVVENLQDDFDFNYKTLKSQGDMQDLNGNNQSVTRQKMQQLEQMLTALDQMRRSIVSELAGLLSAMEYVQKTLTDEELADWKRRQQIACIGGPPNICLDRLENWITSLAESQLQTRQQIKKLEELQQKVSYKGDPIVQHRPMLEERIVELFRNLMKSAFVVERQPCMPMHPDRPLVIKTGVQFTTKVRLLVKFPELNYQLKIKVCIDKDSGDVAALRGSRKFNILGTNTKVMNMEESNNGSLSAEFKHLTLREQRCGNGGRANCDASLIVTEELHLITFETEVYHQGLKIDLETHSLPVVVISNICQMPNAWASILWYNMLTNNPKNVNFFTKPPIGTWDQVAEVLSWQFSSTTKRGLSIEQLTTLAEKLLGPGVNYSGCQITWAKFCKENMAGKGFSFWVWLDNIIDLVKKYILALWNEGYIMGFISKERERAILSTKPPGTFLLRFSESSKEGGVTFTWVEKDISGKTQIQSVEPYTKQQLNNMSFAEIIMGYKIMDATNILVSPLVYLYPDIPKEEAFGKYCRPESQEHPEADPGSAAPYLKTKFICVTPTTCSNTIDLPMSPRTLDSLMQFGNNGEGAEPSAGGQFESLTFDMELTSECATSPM
Paired box protein Pax-6 (Homo sapiens), sequence (P26367 whole entry, looked up): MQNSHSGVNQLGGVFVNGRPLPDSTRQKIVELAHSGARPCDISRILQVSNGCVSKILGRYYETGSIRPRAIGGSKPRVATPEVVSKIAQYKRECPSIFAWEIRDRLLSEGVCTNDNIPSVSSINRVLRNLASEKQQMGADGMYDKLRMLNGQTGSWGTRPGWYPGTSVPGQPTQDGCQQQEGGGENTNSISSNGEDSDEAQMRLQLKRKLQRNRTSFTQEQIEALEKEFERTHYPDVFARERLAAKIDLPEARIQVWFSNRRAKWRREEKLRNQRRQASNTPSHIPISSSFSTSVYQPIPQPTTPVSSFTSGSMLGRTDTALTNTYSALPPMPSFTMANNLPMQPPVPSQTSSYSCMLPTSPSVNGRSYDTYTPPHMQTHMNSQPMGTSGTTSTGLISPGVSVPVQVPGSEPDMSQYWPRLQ

CCCCCCCC/C=C\CCCCCCCC(=O)N(C)CC(=O)O
inactive: [1] | [2] | [3] | [4] | [5] | [6] | [7] | [8] | [9] | [10] | [13] | [14] | [15] | [17]
active: [11] 16 µM | [12] 3.73 µM | [16] 11.1 µM

CC(=O)c1ccccc1N
inactive: [1] | [2] | [18] | [3] | [4] | [5] | [6] | [7] | [8] | [9] | [10] | [11] | [12] | [13] | [14] | [15] | [16] | [17] | [19]

OC(O)C(F)(F)C(F)(F)F
inactive: [1] | [2] | [3] | [4] | [5] | [6] | [7] | [8] | [9] | [10] | [11] | [12] | [13] | [14] | [15] | [16] | [17] | [19]
active: [18] 108 µM

CC(C)=CCCC(C)O (stereo not given)
inactive: [1] | [2] | [18] | [3] | [4] | [5] | [6] | [7] | [9] | [10] | [11] | [12] | [13] | [14] | [15] | [16] | [17] | [19]

CCCCC(CC)COC(=O)c1ccc(N(C)C)cc1 (stereo not given)
inactive: [1] | [2] | [3] | [4] | [5] | [6] | [7] | [8] | [9] | [10] | [13] | [14] | [15] | [16] | [17]
active: [11] 8.25 µM | [12] 32.6 µM

CC(C)CCCC(C)CCO (stereo not given)
inactive: [1] | [2] | [3] | [4] | [6] | [7] | [8] | [9] | [10] | [11] | [12] | [13] | [14] | [15] | [16] | [17] | [19]

OCCCCC(F)(F)C(F)(F)C(F)(F)C(F)(F)F
inactive: [1] | [2] | [18] | [3] | [4] | [5] | [6] | [7] | [8] | [9] | [10] | [11] | [12] | [13] | [14] | [15] | [16] | [17]

Cc1cnccn1
inactive: [1] | [2] | [18] | [3] | [4] | [6] | [7] | [8] | [9] | [10] | [11] | [12] | [13] | [14] | [15] | [16] | [17] | [19]

OCC1CCCO1 (stereo not given)
inactive: [1] | [2] | [3] | [4] | [5] | [6] | [7] | [8] | [9] | [10] | [11] | [12] | [13] | [14] | [15] | [16] | [17]
